This is a sample that favours compounds with a hit; in the whole collection about 2.2% have one here.
Ba/F3 V617F tox – lowers viability of Ba/F3 cells expressing EpoR and JAK2V617F; ATP luminescence; inhibition, % at 5.6 µM; 1.1% of 220,000 active; AID 1446;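 active = inhibition above the campaign mean plus 3 SD over all tested compounds, cut at about 24% in these data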;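 also: cytokine-independent growth of Ba/F3 cells driven by EpoR plus mutant JAK2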
IEC-6 tox – counter-screen for KLF5 inhibitors: cytotoxicity in IEC-6 cells; IEC-6 cytotoxicity, luminescence viability; inhibition, % at 5 µM; 0.78% of 290,000 active; AID 1825; in the data active = inhibition above about 22%
KLF5 inh – suppresses KLF5 promoter-driven expression | DLD-1 KLF5 promoter-luciferase reporter, luminescence | inhibition, % at 5 µM | AID 1700 | 0.23% of 290,000 active;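 active = inhibition above a per-plate limit of that plate's mean compound inhibition plus 3 SD, cut at about 60% in these data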;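 also: higher means less KLF5 promoter-driven luciferase light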
aSyn 5UTR inh – MLPCN primary screen, SNCA 5' untranslated region. alpha-synuclein 5'UTR reporter, inhibitor activity. inhibition, % (tested at 7.5 µM). 0.82% of 300,000 active; in the data active = inhibition above about 60%;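 also: H4 neuroglioblastoma cells stably carrying SNCA 5'UTR luciferase fusion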
BaF3 tox – counter-screen for JAK2V617F inhibitors: parental Ba/F3 viability inhibitors; AID 1486; CellTiter-Glo ATP luminescence; 1.1% of 220,000 active; inhibition, % at 5.6 µM;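 active = inhibition above a per-campaign cutoff, the mean inhibition of all tested compounds plus 3 SD, cut at about 27% in these data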
APP 5UTR inh – APP translation inhibition; SH-SY5Y APP 5'UTR-luciferase reporter, luminescence; inhibition, % at 2 µM; 0.82% of 190,000 active; AID 1285;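 active = inhibition above a set limit, derived from the sample mean plus 3 SD, cut at about 45% in these data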
A number is an active result; - = inactive; . = no result given.

SMILES | Ba/F3 V617F tox | IEC-6 tox | KLF5 inh | aSyn 5UTR inh | BaF3 tox | APP 5UTR inh
CCCC1=[N+](CC(=O)c2ccc(C)cc2)CCn2cccc21 | - | - | - | - | - | -
CC(=O)c1cccc(NC(=O)C(C)N(C)CC(=O)Nc2ccc(Cl)cc2)c1 (centres undefined) | - | - | - | - | - | .
Cc1cccn2cc(COc3cccc([N+](=O)[O-])c3)nc12 | - | - | - | - | - | -
S=C(Nc1cc(Cl)cc(Cl)c1)NC1CCN(Cc2ccccc2)CC1 | . | - | - | 72 | . | .
Cn1nc(C(C)(C)C)cc1C(=O)NCc1cc(F)cc2c1OCOC2 | 44 | - | - | - | 57 | .
c1ccc(-c2nnsc2-c2ncc[nH]2)cc1 | - | - | - | - | - | -
Cc1cccc(CN2C(=O)/C(=C\c3ccc(C(=O)NCCCN4CCN(C)CC4)cc3)Oc3ccccc32)c1 | . | - | - | 95 | . | .
Cn1c(NC(=O)C[n+]2cc(-c3ccc(Cl)cc3)n3c2CCC3)cc(=O)n(C)c1=O | - | - | - | - | - | -
COc1ccc(C(=O)Nc2nnc(Cc3cccs3)s2)cc1OC | 39 | - | - | - | 41 | -
Cc1nn(Cc2ccc(Cl)c(Cl)c2)c(C)c1NC(=O)c1cc(-c2ccc3c(c2)OCO3)on1 | - | - | - | 66.3 | - | 52.0
COCCn1c(=S)[nH]c2cc(C(=O)N3CCN(c4ccccc4OC)CC3)ccc2c1=O | - | - | - | . | - | -
CCOc1ccc(Oc2ccccc2NC(=O)CCNC(C)=O)cc1 | - | - | - | - | - | -
COc1ccc(C(=O)Nc2cnn(Cc3ccc(Cl)cc3)c2)cc1OC | 35 | - | - | - | 36 | -
Cc1noc(C)c1S(=O)(=O)N1CCC(C(=O)Nc2ccccn2)CC1 | - | - | - | - | 40 | -
O=C(C/C=N\O)Nc1ccc(Oc2ccccc2)cc1 | - | - | - | - | - | -
O=C(COC(=O)/C=C/c1ccc(C(F)(F)F)cc1)NCC1CCCO1 (centres undefined) | . | . | . | - | . | .
O=C1Cc2cc(S(=O)(=O)Nc3ccccc3Cl)cc3c2N1CCC3 | . | - | - | - | . | .
O=C(NCc1cccc(Cl)c1)c1cc(COc2ccc3ncccc3c2)on1 | - | - | - | - | - | -
CCOc1ccc(S(=O)(=O)N2c3ccccc3CC2C)cc1 (centres undefined) | 77.0 | 67.0 | - | 92.6 | 75.6 | 93.7
OCCN=C1CCCc2c1[nH]c1ccc(Br)cc21 | - | - | - | 62.2 | - | -
CCOC(=O)c1sc(N)c(C(=O)OC)c1C | - | - | - | - | 90.4 | -
Cc1cc(C)c(NC(=O)CSc2nnc(CN3CCOCC3)n2C)c(C)c1 | . | - | - | - | . | .
Cc1ccc(-c2nc3cc(N)ccc3o2)c(C)c1 | - | - | - | - | - | -
Cc1ccccc1-n1nc2c(c1NC(=O)c1cc3ccccc3o1)CS(=O)(=O)C2 | . | . | . | - | . | .
O=C(Nc1nc2ccccc2s1)c1cnccn1 | - | - | - | - | - | -
SMILES | Ba/F3 V617F tox | IEC-6 tox | KLF5 inh | aSyn 5UTR inh | BaF3 tox | APP 5UTR inh
CN(C)CCNC(=O)C12CC3(C)CC(C)(CC(C)(C3)C1)C2 | - | - | - | - | 58.9 | -
O=C(CN1C(=O)c2ccccc2S1(=O)=O)NCc1ccccc1Cl | - | - | - | - | - | -
COc1cc(C=O)ccc1OC(=O)c1cccnc1 | . | - | - | - | . | .
Cc1ccc2nc(-c3ccc(N)cc3)sc2c1 | - | - | - | 90.0 | - | .
Nc1cccc2nc3ccccc3cc12 | 41.3 | - | - | 100.6 | 29.0 | .
CCCC1(c2ccccc2)NC(=O)N(CC(=O)Nc2cc(OC)cc(OC)c2)C1=O (centres undefined) | . | - | - | - | . | .
Oc1ccccc1C1CCCCC1c1ccccc1 (centres undefined) | . | - | - | - | . | .
CC(=O)Nc1c(-c2cc(=O)oc3cc(C)ccc23)oc2ccccc12 | . | - | - | - | . | .
Fc1ccc2[nH]c3c(N4CCc5ccccc5C4)ncnc3c2c1 | 44 | - | - | - | 55 | .
CC(C)CC(/C(O)=C(\C#N)c1nc2ccccc2[nH]1)N1C(=O)c2ccccc2C1=O (centres undefined) | - | - | - | 64.9 | - | -
Cc1ccc(S(=O)(=O)n2cccc2C)cc1 | . | . | . | - | . | .
CCCC1=[N+](CC)CCn2c(C)ccc21 | 61 | - | - | - | 64 | -
O=C(C/C=N/OCc1c(Cl)cccc1Cl)c1cnc(-c2ccccc2)s1 | - | - | - | - | 72 | -
COc1ccc(-n2nc3c(N4CCC(C(=O)NCc5cccc(C)c5)CC4)nnc(C)c3c2C)cc1 | . | - | - | 69.7 | . | .
O=C1C2C3C=CC(C2C(=O)N1CCO)C1C(=O)N(CCO)C(=O)C31 (centres undefined) | . | - | - | - | . | .
O=C1N(c2ccccc2)C[C@@H]2C[C@@H](c3cccs3)N3CCC[C@@]123 | - | - | - | - | - | -
O=C1CCC/C(=N/NC(=O)C2CCN(S(=O)(=O)c3cccs3)CC2)C1 | - | - | - | - | - | -
O=C(Nc1nc2ccc(F)cc2s1)C1=COCCO1 | . | . | . | - | . | .
CC1C(=O)C(C)C(c2ccc(Cl)cc2)NC1c1ccc(Cl)cc1 (centres undefined) | . | . | . | 68 | . | .
CCCCCCCOc1ccc(OC(=O)c2cccnc2)cc1 | 57.8 | - | - | - | 43.8 | -
CC(C)(C)C1CCc2c(sc(NC(=O)CSc3ncn[nH]3)c2C#N)C1 (centres undefined) | - | - | - | - | - | -
CC(CCCC(C)(C)O)NC(=O)c1cc(COc2ccc3ncccc3c2)on1 (centres undefined) | - | - | - | - | 44 | -
CCCOC(=O)C(C)n1cnc2sc(C)c(C)c2c1=O (centres undefined) | - | - | - | - | 46.5 | -
N=c1n(CCN2CCOCC2)c2ccccc2n1CC(=O)c1ccc(Cl)c(Cl)c1 | - | - | - | - | - | -
Cc1ccc(NC(=O)c2cc3ccccc3o2)nc1 | . | . | . | - | . | .
SMILES | Ba/F3 V617F tox | IEC-6 tox | KLF5 inh | aSyn 5UTR inh | BaF3 tox | APP 5UTR inh
Cc1ccc(N=Nc2c(N)nn(-c3ccccc3)c2N)cc1 | 46.8 | 24.6 | - | - | 35.5 | -
O=C(NNC(=O)C1CCN(c2ncccn2)CC1)c1ccc(Cl)cc1 | - | - | - | - | 90 | -
O=[N+]([O-])c1ccc(Nc2nc(N/N=C/c3cccc(F)c3)nc(N3CCCC3)n2)cc1 | - | - | - | - | - | -
CCN(C(=O)COC(=O)c1ccc(Br)o1)C1CCCCC1 | - | - | - | - | - | -
O=C(/C=C/c1ccc(F)cc1)NC(=S)NNC(=O)c1cnccn1 | - | - | - | 95 | - | .
Cc1ccnc(NS(=O)(=O)c2ccc(NC(=O)COc3ccccc3)cc2)n1 | - | - | - | 68 | - | -
Cc1ccc(C(=O)c2cc([N+](=O)[O-])ccc2N2CC(C)OC(C)C2)cc1 (centres undefined) | - | - | - | - | - | -
Nn1c(Nc2ccccc2)nc2sc3c(c2c1=O)CCC3 | - | 22.5 | - | - | - | -
Cc1ccc2c(c1)sc(=NC(=O)c1cccs1)n2C | - | - | - | 85 | - | -
COc1ccc(NS(=O)(=O)c2cc3c4c(c2)CCN4C(=O)CC3)c(OC)c1 | . | . | . | - | . | .
Cc1ccc2c(c1)N(CC(=O)NCCc1ccccc1)C(=O)c1cccnc1O2 | . | - | - | - | . | .
CCN(CC(=O)NCc1cccs1)C(=O)c1cc(S(=O)(=O)NCc2ccccc2)ccc1C | . | . | . | - | . | .

Source: PubChem
